Data on 10 compounds can be found in ChEMBL document CHEMBL3988442, “University of Dundee, Small-Polar-MMV Screening Library” (2021).

For some assays here: Entries with a potency or affinity are not part of this list.

What all share (set-up): scale not given: direction of the effect not stated beside the values
The target of test [1] is Protein translocase subunit SecA (Escherichia coli (strain K12)) (UniProt P10408). The test can be described thus: Assay to Identify E. coli SecA ATPase Inhibitors. Conditions: 30 µM. The class given is functional.
Test [2] deals with T1, Ubiquitin-activating enzyme e1, putative (Leishmania donovani (strain BPK282A1)) (UniProt E9BSI1).
T1 sequence (whole entry): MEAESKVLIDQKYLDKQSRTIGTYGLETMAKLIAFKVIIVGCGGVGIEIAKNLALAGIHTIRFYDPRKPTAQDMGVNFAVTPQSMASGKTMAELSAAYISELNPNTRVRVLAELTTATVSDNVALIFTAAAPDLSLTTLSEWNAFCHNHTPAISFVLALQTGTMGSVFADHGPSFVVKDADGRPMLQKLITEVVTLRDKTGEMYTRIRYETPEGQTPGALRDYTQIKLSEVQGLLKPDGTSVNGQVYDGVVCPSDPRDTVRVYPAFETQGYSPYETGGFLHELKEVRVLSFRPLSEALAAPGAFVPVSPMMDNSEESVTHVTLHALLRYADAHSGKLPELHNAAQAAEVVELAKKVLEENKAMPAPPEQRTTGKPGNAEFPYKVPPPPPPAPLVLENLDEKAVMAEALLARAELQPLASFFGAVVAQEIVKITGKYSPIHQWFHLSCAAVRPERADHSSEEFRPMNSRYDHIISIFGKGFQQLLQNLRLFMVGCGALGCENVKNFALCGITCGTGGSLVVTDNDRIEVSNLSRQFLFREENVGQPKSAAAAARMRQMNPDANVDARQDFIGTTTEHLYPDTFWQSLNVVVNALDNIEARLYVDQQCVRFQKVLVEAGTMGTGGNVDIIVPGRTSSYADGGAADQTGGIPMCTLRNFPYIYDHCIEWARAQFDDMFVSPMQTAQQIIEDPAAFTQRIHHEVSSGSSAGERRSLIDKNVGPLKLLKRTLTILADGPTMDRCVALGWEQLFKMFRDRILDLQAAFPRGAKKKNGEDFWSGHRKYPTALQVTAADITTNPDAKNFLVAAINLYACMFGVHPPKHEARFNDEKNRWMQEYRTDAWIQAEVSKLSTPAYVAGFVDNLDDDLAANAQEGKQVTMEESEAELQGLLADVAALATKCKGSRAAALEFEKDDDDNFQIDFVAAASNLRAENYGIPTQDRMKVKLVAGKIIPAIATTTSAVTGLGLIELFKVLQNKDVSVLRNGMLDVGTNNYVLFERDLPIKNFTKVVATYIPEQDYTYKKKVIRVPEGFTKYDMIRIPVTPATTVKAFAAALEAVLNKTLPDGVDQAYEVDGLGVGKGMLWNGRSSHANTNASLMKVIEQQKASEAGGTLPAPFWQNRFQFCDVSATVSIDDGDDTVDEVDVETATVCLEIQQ
The test can be described thus: Leishmania donovani Ubiquitin Activating Enzyme (LdE1). The class given is functional. As to conditions: 30 µM.

Test [3] deals with AMP-activated protein kinase, AMPK (Homo sapiens) (UniProt P54646+O43741+P54619+Q9UGJ0+Q9Y478+Q13131+Q9UGI9). As to the kind of experiment: AMP-dependent Kinase enzyme assay. An in vitro enzyme assay that detects ADP turnover that is directly proportional to AMPK activity. This uses naive AMPK that is activated during the assay with MK-8722. In kind it is functional. Conditions: 30 µM.

Test [4] has as its target Sialic acid-binding Ig-like lectin 9 (Homo sapiens) (UniProt Q9Y336). As to the kind of experiment: Hs-Siglec9 ALPHAscreen SOP 20170721. Conditions: 10 µM. For orientation: In Alpha technology, singlet oxygen from a donor bead excites a nearby acceptor bead.
The subject of another test is Trypanosoma cruzi. The test can be described thus: Trypanosoma cruzi phosphomannomutase and mannose-1-phosphate guanylyltransferase assay. As to conditions: 10 µM. The class given is functional.
Test [5] has as its target T2, Arginase-2, mitochondrial (Homo sapiens) (UniProt P78540).
T2 sequence (whole entry): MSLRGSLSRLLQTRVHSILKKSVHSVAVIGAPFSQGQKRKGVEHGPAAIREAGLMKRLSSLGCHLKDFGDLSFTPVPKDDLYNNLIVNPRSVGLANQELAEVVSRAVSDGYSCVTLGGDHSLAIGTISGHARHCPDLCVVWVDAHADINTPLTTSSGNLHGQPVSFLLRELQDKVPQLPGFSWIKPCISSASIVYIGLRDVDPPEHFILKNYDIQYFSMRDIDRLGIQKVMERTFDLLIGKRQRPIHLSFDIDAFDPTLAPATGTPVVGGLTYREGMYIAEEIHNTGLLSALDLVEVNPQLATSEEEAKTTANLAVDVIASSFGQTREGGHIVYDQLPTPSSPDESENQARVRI
As to the kind of experiment: in vitro enzyme assay to detect the production of urea directly proportional to the activity of Arginase II. Further: in the data most compounds retested in dose-response had high values. The class given is functional. As to conditions: 33.3 µM.

Test [6] concerns the target T3, Proteasome subunit beta (Trypanosoma cruzi) (UniProt O96673).
T3 sequence (whole entry): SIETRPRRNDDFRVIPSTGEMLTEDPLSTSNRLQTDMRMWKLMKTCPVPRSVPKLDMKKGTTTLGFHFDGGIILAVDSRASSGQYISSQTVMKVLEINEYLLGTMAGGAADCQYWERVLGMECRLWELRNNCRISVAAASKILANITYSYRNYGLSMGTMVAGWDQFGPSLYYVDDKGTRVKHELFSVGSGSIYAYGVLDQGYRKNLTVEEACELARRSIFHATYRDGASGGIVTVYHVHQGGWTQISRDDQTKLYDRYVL
As to the kind of experiment: Trypanosoma cruzi proteasome chymotrypsin-like activity (TcProtChymo) assay. Further: in the data most compounds retested in dose-response had high values. In kind it is functional. Conditions: 9.37 µM.

The species entered for the next test is Homo sapiens. As to the kind of experiment: To identify inhibition of the IFN signalling (Jak-Stat) pathway via expression of an eGFP reporter gene under the control of an IFN-stimulated response element (ISRE) containing MxA promoter. Conditions: 30 µM. In kind it is functional. (In general: In a reporter assay the amount or activity of a reporter protein is the signal.)

Test [7] concerns the target T4, Tyrosyl-tRNA synthetase, putative (Trypanosoma cruzi (strain CL Brener)) (UniProt Q4DSP6).
T4 sequence (whole entry): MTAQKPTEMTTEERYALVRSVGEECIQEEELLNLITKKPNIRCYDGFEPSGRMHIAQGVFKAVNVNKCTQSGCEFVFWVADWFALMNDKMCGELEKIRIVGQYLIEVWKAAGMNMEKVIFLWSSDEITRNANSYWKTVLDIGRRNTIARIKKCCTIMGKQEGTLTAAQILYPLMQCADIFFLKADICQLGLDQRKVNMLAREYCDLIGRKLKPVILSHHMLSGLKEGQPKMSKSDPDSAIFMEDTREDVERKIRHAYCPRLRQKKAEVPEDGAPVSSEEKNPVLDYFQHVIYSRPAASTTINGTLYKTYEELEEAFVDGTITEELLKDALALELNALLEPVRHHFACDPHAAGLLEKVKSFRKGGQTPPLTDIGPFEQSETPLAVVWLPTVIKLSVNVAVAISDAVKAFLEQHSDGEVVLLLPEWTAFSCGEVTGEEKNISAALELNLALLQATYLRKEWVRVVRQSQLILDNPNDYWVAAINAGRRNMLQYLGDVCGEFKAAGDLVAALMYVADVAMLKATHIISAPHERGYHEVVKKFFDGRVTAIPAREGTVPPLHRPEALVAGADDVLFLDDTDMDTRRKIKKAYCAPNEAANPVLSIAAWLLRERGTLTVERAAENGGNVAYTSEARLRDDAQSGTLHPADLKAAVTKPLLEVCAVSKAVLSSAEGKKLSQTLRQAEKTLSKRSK
As to the kind of experiment: Trypanosoma cruzi tyrosyl tRNA synthetase (TcYRS) _High Tyrosine SOP. Further: in the data most compounds retested in dose-response had high values. In kind it is functional. Conditions: 30 µM.

The target in test [8] is T4, Tyrosyl-tRNA synthetase, putative (Trypanosoma cruzi (strain CL Brener)). As to the kind of experiment: Trypanosoma cruzi tyrosyl tRNA synthetase (TcYRS) SOP. The class given is functional. Conditions: 30 µM.
In test [9] the target is Chromo domain-containing protein 1 (Saccharomyces cerevisiae (strain ATCC 204508 / S288c) (Baker's yeast)) (UniProt P32657). The test can be described thus: ScCHD-1 Enzyme Inhibition Assay. Further: in the data most compounds retested in dose-response had high values. Conditions: 30 µM. The class given is functional.
Chromo domain-containing protein 1 (Saccharomyces cerevisiae (strain ATCC 204508 / S288c) (Baker's yeast)), sequence (P32657 whole entry, the tested form may be a part): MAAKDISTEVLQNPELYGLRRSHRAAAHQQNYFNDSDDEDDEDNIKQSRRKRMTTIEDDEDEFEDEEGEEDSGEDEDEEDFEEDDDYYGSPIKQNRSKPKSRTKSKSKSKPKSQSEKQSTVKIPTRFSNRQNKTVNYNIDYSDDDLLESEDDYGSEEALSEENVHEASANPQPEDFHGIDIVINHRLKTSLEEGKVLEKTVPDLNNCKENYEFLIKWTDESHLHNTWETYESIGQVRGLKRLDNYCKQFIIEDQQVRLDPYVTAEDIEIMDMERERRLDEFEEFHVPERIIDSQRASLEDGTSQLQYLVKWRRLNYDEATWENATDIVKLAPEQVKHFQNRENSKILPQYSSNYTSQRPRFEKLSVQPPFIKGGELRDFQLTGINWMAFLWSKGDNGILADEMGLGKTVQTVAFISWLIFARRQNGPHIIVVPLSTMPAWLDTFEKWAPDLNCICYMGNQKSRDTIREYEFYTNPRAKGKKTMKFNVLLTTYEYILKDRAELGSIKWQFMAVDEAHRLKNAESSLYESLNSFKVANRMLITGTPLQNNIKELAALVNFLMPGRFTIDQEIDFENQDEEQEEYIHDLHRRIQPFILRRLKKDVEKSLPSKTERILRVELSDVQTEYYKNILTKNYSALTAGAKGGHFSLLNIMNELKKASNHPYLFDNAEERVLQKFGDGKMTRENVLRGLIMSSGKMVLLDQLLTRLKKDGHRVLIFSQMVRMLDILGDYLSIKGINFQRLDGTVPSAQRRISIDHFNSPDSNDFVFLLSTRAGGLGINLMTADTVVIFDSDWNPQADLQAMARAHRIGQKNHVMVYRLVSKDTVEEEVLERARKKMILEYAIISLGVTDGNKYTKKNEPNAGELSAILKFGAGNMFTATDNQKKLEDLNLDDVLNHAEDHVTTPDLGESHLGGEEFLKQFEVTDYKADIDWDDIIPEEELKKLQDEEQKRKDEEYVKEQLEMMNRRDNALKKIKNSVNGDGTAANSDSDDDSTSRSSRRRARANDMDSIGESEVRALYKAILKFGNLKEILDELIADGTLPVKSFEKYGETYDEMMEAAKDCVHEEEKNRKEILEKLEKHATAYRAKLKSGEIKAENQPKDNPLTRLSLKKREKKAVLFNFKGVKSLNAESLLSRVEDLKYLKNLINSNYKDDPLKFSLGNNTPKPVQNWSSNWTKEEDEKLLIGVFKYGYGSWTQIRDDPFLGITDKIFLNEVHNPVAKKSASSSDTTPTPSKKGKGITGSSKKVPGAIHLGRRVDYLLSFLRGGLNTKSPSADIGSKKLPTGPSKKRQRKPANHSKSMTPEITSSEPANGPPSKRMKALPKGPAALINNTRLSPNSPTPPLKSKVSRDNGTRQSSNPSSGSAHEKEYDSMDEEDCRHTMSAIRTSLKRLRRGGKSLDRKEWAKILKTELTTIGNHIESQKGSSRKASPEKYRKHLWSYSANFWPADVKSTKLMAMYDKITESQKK

Protein translocase subunit SecA (Escherichia coli (strain K12)), sequence (P10408 whole entry): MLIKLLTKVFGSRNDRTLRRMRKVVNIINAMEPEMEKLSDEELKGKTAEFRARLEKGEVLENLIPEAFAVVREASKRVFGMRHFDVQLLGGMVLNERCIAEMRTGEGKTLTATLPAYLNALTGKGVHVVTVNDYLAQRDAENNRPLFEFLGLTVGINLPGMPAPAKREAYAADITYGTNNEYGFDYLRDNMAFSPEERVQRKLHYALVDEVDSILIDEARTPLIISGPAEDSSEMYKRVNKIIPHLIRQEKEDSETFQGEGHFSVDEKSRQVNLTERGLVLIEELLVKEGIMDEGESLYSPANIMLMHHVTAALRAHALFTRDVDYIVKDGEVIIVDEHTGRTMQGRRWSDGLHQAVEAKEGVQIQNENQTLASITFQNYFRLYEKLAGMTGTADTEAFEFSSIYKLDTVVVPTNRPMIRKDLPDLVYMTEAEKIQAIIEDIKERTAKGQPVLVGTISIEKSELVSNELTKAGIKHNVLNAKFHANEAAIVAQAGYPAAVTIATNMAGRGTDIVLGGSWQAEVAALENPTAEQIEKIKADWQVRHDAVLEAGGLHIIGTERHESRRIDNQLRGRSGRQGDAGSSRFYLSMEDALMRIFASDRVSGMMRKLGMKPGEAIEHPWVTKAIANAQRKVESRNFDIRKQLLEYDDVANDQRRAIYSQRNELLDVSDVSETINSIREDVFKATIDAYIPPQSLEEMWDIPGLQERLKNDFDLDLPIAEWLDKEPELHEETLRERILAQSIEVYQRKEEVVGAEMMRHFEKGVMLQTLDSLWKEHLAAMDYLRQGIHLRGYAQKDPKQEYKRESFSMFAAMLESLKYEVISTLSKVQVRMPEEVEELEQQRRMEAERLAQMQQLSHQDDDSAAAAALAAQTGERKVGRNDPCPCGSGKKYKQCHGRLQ
Sialic acid-binding Ig-like lectin 9 (Homo sapiens), sequence (Q9Y336 whole entry): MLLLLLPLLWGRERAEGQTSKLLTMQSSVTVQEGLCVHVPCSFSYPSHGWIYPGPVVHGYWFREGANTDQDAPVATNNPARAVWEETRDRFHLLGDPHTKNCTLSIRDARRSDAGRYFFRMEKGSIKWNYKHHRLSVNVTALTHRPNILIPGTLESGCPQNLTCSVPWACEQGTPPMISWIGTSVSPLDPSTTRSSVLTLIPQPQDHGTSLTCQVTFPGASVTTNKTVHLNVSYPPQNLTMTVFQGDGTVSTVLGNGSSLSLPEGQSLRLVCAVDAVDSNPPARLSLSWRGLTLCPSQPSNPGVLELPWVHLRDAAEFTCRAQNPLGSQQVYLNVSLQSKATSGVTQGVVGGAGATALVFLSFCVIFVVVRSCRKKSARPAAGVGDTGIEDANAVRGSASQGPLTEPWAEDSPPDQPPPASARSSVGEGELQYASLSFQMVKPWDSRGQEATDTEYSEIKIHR

In the case of `Cc1nc(C2CCCN2CC(=O)NCCc2ccsc2)no1` (stereo not given), the Percent Effect is -2.17% in [1]; 16.2% in [2]; -10.4% in [3]; 13.2% in [4]; 5.11% in the test on Trypanosoma cruzi; 3.51% in test [5]. Moreover, the Percent Effect in [6] was 10.4%; in the test listed under Homo sapiens, -5.59%; in [7], 6.93%; in test [8] it was 18.3%; in test [9], -8.06%.

With `COc1cn(-c2ccccc2)nc1C(=O)NCCCN1CCCC(C)C1` (stereo not given), the Percent Effect was -5.93% in test [1]; 0% in [2]; 1.22% in test [3]; 18% in [4]; 2.62% in the test with Trypanosoma cruzi; 0.356% in [5]. The Percent Effect in test [6] was -2.2%; in the test listed under Homo sapiens, 5.68%; in test [7], 4.85%; in test [8], 9.76%; in [9], -1.59%.

Regarding `CCC(C)N(C)S(=O)(=O)c1ccc(CCNC(C)=O)s1` (stereo not given), the Percent Effect in test [1] is -1.87%; in [2], -4.17%; in [3], -4.26%; in test [4], -5.04%; in the test with Trypanosoma cruzi, -2.62%; in [5], 0.442%. The Percent Effect is 8.77% in test [6]; 10.4% in the test listed under Homo sapiens; -3.16% in test [7]; -5.13% in test [8]; 5.31% in [9].

For the compound `CCc1nc(CN(CC(N)=O)C(C)C)cs1`, the Percent Effect in test [1] was -2.67%; in test [2] it was 17.7%; in test [3], 0.603%; in [4], 3.91%; with Trypanosoma cruzi, 1.23%; in test [5] it was -1.14%. Besides, the Percent Effect was 7.78% in [6]; 7.33% in the test filed under Homo sapiens; 10.3% in [7]; 21.5% in test [8]; -2.93% in test [9].

For the compound `O=C(NCCn1ccc(-c2ccncc2)n1)c1ccncc1`, the Percent Effect was -1.85% in test [1]; 5.48% in test [2]; -0.372% in test [3]; 8.72% in [4]; 1.57% in the test on Trypanosoma cruzi; -0.455% in test [5]. Moreover, the Percent Effect was 9.58% in test [6]; 2.43% in the test listed under Homo sapiens; 2.15% in test [7]; 2.5% in test [8]; -2.37% in test [9].

Regarding `CC(C(=O)N1CCc2ccccc2C1)n1cc(Br)cn1` (stereo not given), the Percent Effect was -0.393% in test [1]; 0% in [2]; -6.91% in [3]; 6.63% in test [4]; 4.42% in the test on Trypanosoma cruzi; -6.9% in test [5]. For the same compound, the Percent Effect in test [6] is 7.82%; in the test listed under Homo sapiens, 19.8%; in test [7] it was 4.3%; in test [8], 13.6%; in [9], -3.62%.

Take `C=Cn1ncc(CN2C[C@@H]3CCCN3C[C@H]2CCSC)c1C`: the Percent Effect in [1] is -0.255%; in [2], 1.35%; in test [3], 5.26%; in [4] it was 9.13%; in the test on Trypanosoma cruzi it was 4.94%; in [5], -1.16%. Besides, the Percent Effect in test [6] was 9.36%; in the test listed under Homo sapiens it was 15.9%; in test [7], 1.07%; in test [8], 1.3%; in [9], -6.62%.

As to `Cn1cc(CN2CC[C@@H]3[C@@H](CCC(=O)N3CCC3=CCCCC3)C2)cn1`, the Percent Effect in test [1] was -5.13%; in test [2], 8.22%; in test [3] it was 4.85%; in test [4] it was 0.26%; with Trypanosoma cruzi it was 0.992%; in test [5] it was -2.79%. The Percent Effect in [6] was 10.7%; in the test filed under Homo sapiens it was -22.4%; in test [7] it was 0%; in test [8], 1.24%; in test [9], 1.06%.

For `Cc1cccc(CN2C(=O)CO[C@@H]3CN(CCO)C[C@H]32)c1`, the Percent Effect in test [1] was 1.05%; in test [2], 10.8%; in test [3], -5.9%; in test [4], -3.44%; with Trypanosoma cruzi, 4.88%; in test [5], 26.2%. Also, the Percent Effect in test [6] worked out at 12.1%; in the test listed under Homo sapiens it was 10.1%; in test [7] it was 6.93%; in [8], 8.54%; in test [9], 1.31%.

As for `COC(=O)[C@H](C)NC(=O)c1cc(-c2cccc(Cl)c2)no1`, the Percent Effect in test [1] was -6.04%; in [2], 5.26%; in test [3], -4.37%; in test [4], -0.548%; with Trypanosoma cruzi it was 2.43%; in test [5] it was -4.73%. Besides, the Percent Effect is 21.2% in test [6]; 6.45% in the test filed under Homo sapiens; 5.32% in test [7]; 10.4% in [8]; -8.08% in test [9].
